Growth data for seven molecules are collected here from PubChem BioAssay (NCI).

SMILES strings stand for the structures. The panel holds about 83,000 compounds, 20% with a hit somewhere; the sample as a whole holds those more often.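 Method: cells in 96-well plates; compound added at one concentration; 48 h incubation; percent growth measured; values under 10 scored active.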 A number with no mark means an inactive call. Activity calls are given as the source filed them.

What all share (test): NCI-60 one-dose screen, 48 h (100 = growth as untreated, 0 = no growth, -100 = all killed)
Holding throughout (conditions): 10 µM

Assay [1] has as its system SK-MEL-2 melanoma.
Assay [2] has as its system EKVX NSCLC.
Assay [3] relates to SN12C renal.
Assay [4] relates to UO-31 renal.
In assay [5] the test system is TK-10 renal.
Assay [6] deals with ACHN renal.
In assay [7] the test system is CAKI-1 renal.
In assay [8] the test system is MOLT-4 leukemia.
The subject of assay [9] is SR leukemia.
Assay [10] has as its system OVCAR-8 ovarian.
The test system of assay [11] is OVCAR-5 ovarian.
Assay [12] deals with OVCAR-4 ovarian.
For assay [13], the system named is SK-OV-3 ovarian.
In assay [14] the test system is IGROV1 ovarian.
In assay [15] the test system is OVCAR-3 ovarian.
Assay [16] concerns HS 578T breast.
For assay [17], the system named is NCI/ADR-RES ovarian.
Assay [18] deals with CCRF-CEM leukemia.
In assay [19] the test system is RPMI-8226 leukemia.

With `COc1cc2c3c(n([C@H]4CCOC4)c(=O)c2cc1OC)-c1cc2c(cc1C3=O)OCO2`, the growth in assay [1] was 99.8%; in assay [2], 60%; in [3], 22.9%; in assay [4], 10.6%; in assay [5], 90%; in [6], 0.59% (active). Further, the growth is 33.5% in [7]; 17.2% in assay [8]; 13.6% in assay [9]; 35.2% in [10]; 71.6% in [11]; 70.9% in assay [12]. For the same molecule, the growth in [13] was 24.6%; in [14], 62%; in assay [15] it was 46.9%; in assay [16], 107%; in [17], 27.5%.
For the molecule `COc1ccc(-c2nn(-c3cccc(Cl)c3)cc2-c2cc(-c3cccs3)[nH]c(=S)n2)cc1`, the growth is 71.3% in assay [1]; 44.6% in [2]; 61.1% in assay [3]; 24.3% in assay [4]; 66.7% in assay [5]; 48.4% in assay [6]. Also, the growth in assay [7] was 12.5%; in assay [18], 39.5%; in [8], 21.9%; in assay [9] it was 32.6%; in assay [10] it was 48.3%; in [11], 83.1%. Further, the growth in assay [12] was 60.4%; in [13] it was 83%; in assay [14], 50.7%; in [15], 57.8%; in [16], 62.7%; in [17], 47.4%.
On to `Cc1c2c[n+](C(C)C)ccc2c(C)c2c1[nH]c1ccccc12`, for which the growth in assay [1] was 12.3%; in [2] it was 29.4%; in assay [3], -11.8% (active); in [4] it was 72.1%; in assay [5], 54%; in assay [6], 85.7%. Moreover, the growth in [7] was 96%; in assay [8] it was 14.8%; in assay [9] it was 20.8%; in [10] it was 15.9%; in assay [11] it was 55.7%; in [12], 13.8%. In addition, the growth in assay [13] was -1.05% (active); in assay [14] it was 41.2%; in assay [15], 9.41% (active); in assay [16] it was 22.8%; in assay [17], 97.9%.
`CCOC(=O)c1sc2ncnc(Nc3ccc4c(cnn4C(=O)Nc4ccc(C)c(Cl)c4)c3)c2c1C`: the growth was 83.5% in assay [1]; 97.6% in [2]; 96.5% in assay [3]; 94.7% in assay [4]; 90.8% in assay [5]; 107% in assay [6]. For the same molecule, the growth in assay [7] was 96%; in assay [8], 95.6%; in assay [9], 79.2%; in assay [10], 102%; in [11], 110%; in [12], 115%. The growth is 97.3% in assay [13], 97.9% in assay [14], 117% in assay [15] and 112% in [16].
As to `c1cncc(-c2csc(-c3c[nH]c4ccccc34)n2)c1`, the growth in [1] was 97.3%; in [2] it was 50.6%; in assay [3], 85.9%; in assay [4], 66.5%; in assay [5] it was 125%; in assay [6] it was 88%. In addition, the growth is 88.3% in assay [7]; 79.8% in [8]; 70% in assay [9]; 95.8% in [10]; 95.6% in assay [11]; 79.1% in assay [12]. The growth in assay [13] was 79.3%; in assay [14], 68.8%; in assay [15], 85.6%; in assay [16] it was 90.6%; in assay [17], 94.7%.
For the molecule `CCC(c1ccc(OC)cc1)C(CC)c1ccc(O)c(CN2CCN(C)CC2)c1` (stereo not given), the growth is 62.2% in assay [1]; 44.3% in assay [2]; 55.1% in assay [3]; 37.3% in assay [4]; 72.2% in [5]; 69% in [6]. In addition, the growth in assay [7] is 41.1%; in [18], 56.9%; in assay [8], 57.4%; in assay [9] it was 4.26% (active); in assay [19], -21.6% (active); in assay [10], 67%. In addition, the growth in assay [11] was 80.4%; in [13], 78.7%; in assay [14] it was 68.5%; in assay [15] it was 79.8%; in assay [16], 61.4%; in [17] it was 60.3%.
As for `CN1CCc2c(sc3nc4n(-c5ccc(Cl)cc5)cnn4c(=O)c23)C1`, the growth is 118% in [1]; 87.2% in [2]; 98.9% in [3]; 84.1% in assay [4]; 116% in assay [5]; 109% in assay [6]. Further, the growth in assay [7] is 97.4%; in [8], 104%; in assay [9], 120%; in assay [10], 100%; in assay [11], 105%; in assay [12], 111%. The growth in assay [13] was 91.4%; in assay [14], 95.3%; in assay [15] it was 101%; in [16], 115%; in assay [17], 104%.
